The values below come from PubChem BioAssay AID1259415 (National Center for Advancing Translational Sciences (NCATS), 2018).

Among all 410,000 compounds or so, about 18,000 (4.4%) were called active. Roughly 7% stayed inconclusive and do not appear here. The full list was thinned out, with actives kept by preference. A number with no mark means an inactive call. No stated cut-off is given here; in the data, active means activity change below about -60%; inconclusive means no clear call, values can overlap the other calls; inactive means above about -39%.
On the % scale 0 is the no-effect control and ±100 the full control effect.

A short description of this test: qHTS Assay for inhibitors of the human cytomegalovirus (HCMV). The conditions noted are these: HFF cells, HCMV-luciferase reporter, 72 h; at 57.5 µM; stronger effect = lower value. An outline of the steps: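 Two compound doses tested in HFFs infected with HCMV-luciferase, MOI 1 PFU/cell, 72 h at 37C. Lysate luminescence read with OneGlo; data normalized against buffer-only and 10uM Salinomycin inhibitor controls.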
Regarding `COc1ccccc1-c1cc2nc(C)c(CCC(=O)NC3CCCCC3)c(C)n2n1`, the activity change, negative = inhibition is -7.07%. For the compound `CCNS(=O)(=O)c1cc(-c2nnc(Nc3cccc(C(F)(F)F)c3)c3ccccc23)ccc1C`, the activity change, negative = inhibition is 34.1%. Regarding `COc1ccc(S(=O)(=O)N2CCOCC2)cc1NC(=O)CSc1ncnc2ccccc12`, the activity change, negative = inhibition is -109% (active).

For `O=C(Nc1cccc(Cl)c1)C1CCCN(c2cnccn2)C1` (stereo not given), the activity change, negative = inhibition was -9.65%. For `CC1CCC(C(C)C)C(=O)/C1=C\c1ccc(NC(=O)CCC(=O)O)cc1` (stereo not given), the activity change, negative = inhibition was -26.4%. Turning to `O=C(Nc1ccccc1N1CCCC1)c1ccc(F)c(S(=O)(=O)N2CCOCC2)c1`, the activity change, negative = inhibition was -11.8%. The same measure for `CCOc1ccc(OCC)c(NC(=O)c2cc(C)nc3c2c(C)nn3-c2cccc(Cl)c2C)c1`: 5.03%; for `Cc1nn(CC(=O)N2CCN(c3cccc(C(F)(F)F)c3)CC2)c(=O)c2cc3sccc3n12`: 2.88%. Then `Cc1cccc(-c2nnc(SCC(=O)N3CCCc4ccccc43)o2)c1`, with -13.3%; and `COc1ccc(CNC(=O)Cn2nnc(-c3ccccc3F)n2)cc1`, with -0.694%.

As to `OC(c1ccccc1)(c1ccccc1)C1CCN(CCCOc2ccccc2)CC1`, the activity change, negative = inhibition is 2.18%. As to `O=C1[C@@H]2C(Cc3ccc(O)cc3)NC3(C(=O)Nc4ccc(F)cc43)[C@@H]2C(=O)N1c1ccc(F)cc1` (stereo not given in full), the activity change, negative = inhibition was 5.54%. Then `Cc1ccc(CCNC(=O)C2CCN(c3nnc(-n4cccc4CNc4ccc(C)cc4)s3)CC2)cc1`, with -72.7% (active); and `COc1cccc(N(C(=O)C2COc3ccccc3O2)C(C(=O)NC2CCCCC2)c2ccc(O)cc2)c1` (stereo not given), with -15.7%. The same measure for `O=C(NC1CC(=O)N(c2ccc(Cl)cc2)C1)C1CCCC1` (stereo not given): 16.2%; for `CCCCn1nc2ccccc2c1OCC`: -7.88%. For `Cc1nn(-c2ccccc2)nc1C(=O)OCC(=O)N1CCCCC1C` (stereo not given), the activity change, negative = inhibition is 37.5%. Then `O=c1[nH]c2ccccc2n1C1CCN(C(c2ccccc2)c2nnnn2Cc2ccccc2)CC1` (stereo not given), with -93.7% (active); and `CC(C)CCC(C)NC(=O)c1ccc2nccnc2c1` (stereo not given), with 43%; and `O=C(CCSCc1ccccc1F)N1CCN(c2ccc(Cl)cc2)CC1`, with -29.1%. In the case of `CCn1c(CSc2nc(C)cc(C)n2)nnc1SCC(N)=O`, the activity change, negative = inhibition was -18.8%. For the compound `Cc1ccc(C)c(NC(=O)c2ccc3nccnc3c2)c1`, the activity change, negative = inhibition was -67% (active). Take `CCC1NC(=O)c2cccnc2-n2c1nc1ccc(C)cc1c2=O` (stereo not given): the activity change, negative = inhibition is -2.47%. With `O=C(NCc1ccccc1)C1=C[C@H](C2CC2)C[C@H](OCc2ccc(CO)cc2)O1`, the activity change, negative = inhibition is 7.43%. The same measure for `COc1ccc(C(=O)C[n+]2ccc(N)c(C)c2C)cc1`: -93.4% (active).
